Bioassay records (PubChem BioAssay)
Sampled rows, rich in hits. Any-hit rate of the full collection: about 12%.
Sm TGR block: qHTS Assay for the Inhibitors of Schistosoma Mansoni Peroxiredoxins. Schistosoma mansoni thioredoxin glutathione reductase (TGR), Q962Y6. hit rate 3% among 360,000. Potency, µM (titrated, usually from 114 µM), inactives show at the highest dose activity change, negative = inhibition, usual class: inhibitors. purified TGR, DTNB reduction, TNB absorbance 405 nm; note: % is set by controls: 0 for no effect and ±100 for the full control effect; nearly all actives have a fitted effect of over 60% in size
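Kinetic colorimetric format: TGR-catalysed, NADPH-driven DTNB reduction monitored via TNB absorbance. Enzyme dispensed at 20 nM; compound exposure 15 min at room temperature before reaction start.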
Pf growth 48h: Primary qHTS for delayed death inhibitors of the malarial parasite plastid, 48 hour incubation; P. falciparum luciferase growth in erythrocytes, 48 h; Potency, µM (titrated, usually from 28.7 µM), for inactives: at the top dose activity change, negative = inhibition, usual class: inhibitors; hit rate 5.9% among 310,000; AID 504832, 2011; note: % is set by controls: 0 for no effect and ±100 for the full control effect
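Firefly luciferase activity from engineered P. falciparum reports growth; inhibitors lower the luminescent signal. Cultures contained 2% hematocrit erythrocytes at 0.1% final parasitemia.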
Pf growth 96h: Primary qHTS for delayed death inhibitors of the malarial parasite plastid, 96 hour incubation | P. falciparum luciferase reporter growth, 96 h | Potency, µM (doses to about 28.7 µM), for the others: at the highest dose activity change, negative = inhibition, actives largely listed as inhibitors | hit rate 6.9% among 320,000; note: % is set by controls: 0 for no effect and ±100 for the full control effect
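P. falciparum expressing integrated firefly luciferase, in erythrocytes at 2% hematocrit, 0.05% parasitemia, incubated with compounds 96 h at 37 C, 5% CO2. Growth inhibition read as loss of luminescence; two-generation exposure targets delayed-death apicoplast inhibitors.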
SARS PLpro yeast: qHTS of Yeast-based Assay for SARS-CoV PLP. S. cerevisiae expressing SARS-CoV PLpro, growth rescue. Potency, µM (highest dose often 32.9 µM), without a hit: at the top dose activity, positive = growth rescue, actives largely listed as activators. hit rate 0.19% among 330,000. AID 485353, 2010; calls by dose curve; note: 0% is about no effect; nearly all actives have a fitted effect of over 55% in size
* marks the source's active call; other numbers are inactive results. Unless noted, calls come from the whole dose curve; as a rule, active = well fitted curve in the direction sought with a large enough effect; inconclusive = small, poorly fitted or top-dose-only effect, or another doubt; inactive = no such curve, though single readings can be large; an effect the other way counts as inactive or inconclusive. Potency is the fitted concentration of half-maximal effect.

How did CC1(c2ccc(Cl)cc2)CC(C)(C)N(C(=O)c2cccc(F)c2)c2ccccc21 (stereo not drawn) do in these assays?
Sm TGR block: 7%

What do the screens show for `Cc1ccccc1-c1nn(-c2ccc(F)cc2F)cc1CNCCCN(C)C`?
Sm TGR block: -8%; Pf growth 48h: 2.6µM*; Pf growth 96h: inconclusive; SARS PLpro yeast: 1%

What do the screens show for `Cc1ccccc1CN1C(=O)c2ccccc2S(=O)c2ccc(C(=O)NCCCN3CCOCC3)cc21` (stereo not drawn)?
Sm TGR block: -9%; Pf growth 48h: inconclusive; Pf growth 96h: 1.5µM*; SARS PLpro yeast: 23%

Results for Cc1ccccc1-c1noc(-c2nnn(-c3ccccc3C)c2N)n1 ?
Sm TGR block: 17%

Results for CCCCCn1c(=O)[nH]c2cc(C(=O)NCCCN3CCCCC3)ccc2c1=O ?
Sm TGR block: -1%; Pf growth 48h: 9.3µM*; SARS PLpro yeast: -11%

How did CC1(c2ccccc2)CC(c2ccccc2)=Nc2nonc2N1 (stereo not drawn) do in these assays?
Sm TGR block: 5%; Pf growth 48h: 1.5µM*; Pf growth 96h: inconclusive; SARS PLpro yeast: -2%

Results for Brc1ccccc1-c1nc2c3ccccc3ncn2n1 ?
Sm TGR block: 3%; Pf growth 48h: 332%; Pf growth 96h: 294%; SARS PLpro yeast: 14%

How did CCN(CC)S(=O)(=O)c1ccc(N2CCOCC2)c(NC(=O)C2CCCC2)c1 do in these assays?
Sm TGR block: -1%; Pf growth 48h: inconclusive; Pf growth 96h: 12µM*; SARS PLpro yeast: -3%

Results for Oc1ccccc1C1=NN(c2ccccc2)C(c2ccc(F)cc2)C1 (stereo not drawn) ?
Sm TGR block: -34%; Pf growth 48h: inconclusive; Pf growth 96h: 10µM*; SARS PLpro yeast: -4%

What do the screens show for `CC(C)(C)c1ccc(C(=O)Nc2ccc(C(=O)OCc3cc(=O)n4ccsc4n3)cc2)cc1`?
Sm TGR block: -4%

Results for COc1ccc2c3c([nH]c2c1)C(C)NCC3 (stereo not drawn) ?
Sm TGR block: 11µM*; Pf growth 48h: inconclusive; Pf growth 96h: inconclusive; SARS PLpro yeast: -1%

What do the screens show for `O=C(Nc1ccsc1C(=O)O)c1ccc(Cl)cc1`?
Sm TGR block: -20%; Pf growth 96h: 61%; SARS PLpro yeast: -5%

What do the screens show for `O=C(OCCOc1cccc(Cl)c1)c1cc(S(=O)(=O)N2CCCCC2)ccc1N1CCOCC1`?
Sm TGR block: 9%; Pf growth 48h: inconclusive; Pf growth 96h: 13µM*; SARS PLpro yeast: 0%

What do the screens show for `COc1ccc(CN2CCN(CCc3ccccc3)C(CCO)C2)c(O)c1` (stereo not drawn)?
Sm TGR block: 45µM*; Pf growth 48h: 10µM*; Pf growth 96h: 18%; SARS PLpro yeast: -1%

Results for CSc1nnc2c(n1)[nH]c1c(C)cccc12 ?
Sm TGR block: -7%; Pf growth 48h: 8.3µM*; Pf growth 96h: 5.2µM*; SARS PLpro yeast: 4%

What do the screens show for `COc1ccc(NC(=O)C(=O)NCC(c2ccco2)N2CCc3ccccc3C2)cc1OC` (stereo not drawn)?
Sm TGR block: inconclusive; Pf growth 48h: 12µM*; Pf growth 96h: inconclusive; SARS PLpro yeast: 3%

How did CCCCOC(=O)c1ccc(Nc2ncnc3c2cnn3-c2cccc(C)c2)cc1 do in these assays?
Sm TGR block: 11%

What do the screens show for `O=C(/C=C/c1cccc([N+](=O)[O-])c1)NCCSCc1ccccc1Cl`?
Sm TGR block: -23%; Pf growth 48h: 0%; Pf growth 96h: 2.9µM*; SARS PLpro yeast: -41%

Results for CCOC(=O)CN(C(=O)CSc1nnc2c(n1)[nH]c1ccccc12)c1ccccc1 ?
Sm TGR block: 13%; Pf growth 48h: 7.4µM*; Pf growth 96h: inconclusive; SARS PLpro yeast: 1%

What do the screens show for `CCOC(=O)C1CCN(c2nc(N)c3c(N)nc(SCC(=O)O)cc3c2C#N)CC1`?
Sm TGR block: inconclusive; Pf growth 48h: 2.6µM*; Pf growth 96h: 2.6µM*; SARS PLpro yeast: 0%
